# Pf growth 96h = P. falciparum growth inhibition at 96 hour, primary screen for plastid delayed-death inhibitors; P. falciparum luciferase reporter growth, 96 h; Potency, µM (series often up to 28.7 µM), hits mostly inhibitors; 320,000 tested, 6.9% active; AID 504834
#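 Two-generation exposure (96 h) targets delayed-death phenotype. Reporter parasites carrying integrated firefly luciferase, in red cells at 2% hematocrit and 0.05% parasitemia final, kept at 37 C, 5% CO2; luminescence loss indicates inhibition.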
# HCMV inh = human cytomegalovirus inhibition; HFF cells, HCMV-luciferase reporter, 72 h; hits give low values; activity change, negative = inhibition, % at 57.5 µM; 410,000 tested, 4.5% active; in the data active = activity change below about -60%; inconclusive = no clear call, values can overlap the other calls; inactive = above about -39%
#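 Luciferase read-out from HCMV-luciferase-infected HFFs (MOI 1 PFU/cell) 72 h post infection at 37C; compounds added after 16 h cell attachment; activity normalized between buffer-only basal and Salinomycin (10uM) inhibitor controls.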
# Shiga toxin inh = inhibitors of Shiga toxin in Vero cells; Vero cells, Shiga toxin protein synthesis inhibition reporter; 290,000 tested, 9.2% active; inhibition, % at 38.7 µM; in the data active = inhibition mostly above about 28%, no sharp cut-off; inactive = mostly below about 43%
# Pf growth 48h = P. falciparum growth inhibition at 48 hours (one generation). P. falciparum luciferase growth in erythrocytes, 48 h. AID 504832. 310,000 tested, 5.9% active. Potency, µM (highest dose often 28.7 µM), actives largely listed as inhibitors
#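 A one-generation exposure of luciferase-tagged malaria parasites in RPMI 1640/Albumax erythrocyte culture, 37 C and 5% CO2. Inhibition is inferred from decreased luminescence after adding detection reagent.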
# Cycloheximide cs = counter-screen hit for Shiga toxin inhibitors, cycloheximide | cell reporter, cycloheximide protein synthesis inhibition counterscreen | max response, % | 300,000 tested, 12% active | AID 2314; in the data active = max response mostly above about 13%, no sharp cut-off; inactive = mostly below about 14%; note: read at 38.3 µM for the half of the compounds with a filed dose
# A number is an active result; i = inactive; ? = inconclusive; nt = not tested or not shown; [ ] = remark or other dose. In the library only some 20% were active in any assay of this set; here they are far more common. Unless noted, calls come from the whole dose curve; as a rule, active = well fitted inhibition curve with a large enough effect; inconclusive = small, poorly fitted or top-dose-only effect, or another doubt; inactive = no such curve, though single readings can be large or run the other way.
SMILES,Pf growth 96h,HCMV inh,Shiga toxin inh,Pf growth 48h,Cycloheximide cs
Cc1cc(C)cc(NC(=O)c2ccc(NC3=NC4CS(=O)(=O)CC4S3)cc2)c1 (configuration not stated),i,i,i,i,i
Cc1ccc(Nc2nc(CSc3nnc(-c4cccs4)o3)cs2)cc1,?,i,74,i,48
O=C(COC(=O)c1ccccc1)NCCCCc1ccccc1,nt,i,nt,nt,nt
CC(=O)N1CCN(c2ccc(Oc3ncnc4sccc34)cc2)CC1,?,-75,i,nt,i
COc1ccc(-c2csc(N(CCCN(C)C)C(=O)c3ccc(Br)cc3)n2)cc1,?,-62,nt,?,i
c1ccc(OCc2nc(-c3cccs3)no2)cc1,i,i,76,nt,45
O=[N+]([O-])c1ccccc1S(=O)(=O)Oc1ccccc1/C=N/n1cnnc1,1.85µM,i,i,i,i
O=C(c1ccc2c(c1)OCCO2)N1CCN(Cc2ccccc2)CC1,?,i,i,i,15
O=C(c1sc2ccccc2c1Cl)N1CCN(c2ncccn2)CC1,i,-63,i,i,i
C=CCNC(=O)c1ccc2c(=O)n(CCCN3CCCC3=O)c(=S)[nH]c2c1,i,i,i,?,i
COC(=O)C1=CNC=C(C(=O)OC)C1c1cccc(OC)c1,i,i,i,?,i
Cc1sc2nc(CN(C(=O)c3cccs3)C3CCCC3)[nH]c(=O)c2c1C,?,i,i,?,i
CCCN=C1N(C)C[C@@H]2[C@@H]3C(=O)N(Cc4ccccc4)C(=O)[C@@H]3[C@](CC)(C(=O)OC)N12,nt,i,nt,nt,nt
Cc1ccc(Nc2c(-c3ccccn3)nc3cc(C)ccn23)cc1,9.3µM,i,i,?,i
COc1ccc(CCNc2nc(SCc3cccc(Cl)c3)nc3ccccc23)cc1OC,nt,i,nt,nt,nt
CCOC(=O)C1CCN(S(=O)(=O)c2ccc(Br)c(OCC)c2)CC1,4.7µM,i,i,i,i
COc1ccc(CCNC(=O)c2sc3nc4n(c(=O)c3c2C)CCCC4)cc1OC,nt,i,nt,nt,nt
COc1cc(-c2cnc3c(NC(C)=O)cc(-c4ccccc4CN(C)C)cn23)cc(OC)c1OC,nt,i,nt,nt,nt
CCCCN=C1NN=C(c2cc3ccccc3o2)CS1,13.1µM,i,53.5,?,41.1
Cc1ccc(S(=O)(=O)Nc2nc(CN3CCOCC3)nc3sc(C(=O)O)c(C)c23)cc1,nt,i,nt,nt,nt
O=C(CNC(=O)c1ccccc1Cl)NCCc1cccs1,nt,i,nt,nt,nt
COc1cc(OC)cc(C(=O)Nc2cccc(NC(=O)c3ccccc3)c2)c1,?,i,i,nt,i
Cc1cccc(NC(=O)CCc2ccccc2)c1C,?,i,i,i,i
O=C(Cn1nnc2c(cnn2-c2ccc(F)cc2)c1=O)Nc1ccccc1C(F)(F)F,i,i,i,i,i
CC1CCc2nc(NC(=O)c3cc(C(C)(C)C)nn3C)sc2C1 (configuration not stated),8.3µM,i,i,?,i
SMILES,Pf growth 96h,HCMV inh,Shiga toxin inh,Pf growth 48h,Cycloheximide cs
Brc1ccc(CSc2nnc(-c3ccco3)o2)cc1,i,i,69,i,63
COc1ccc(CN(C(=O)c2cc3ccccc3oc2=O)C2CCS(=O)(=O)C2)cc1 (configuration not stated),i,i,62,i,32
Cc1ccc(NC(=O)C2CCC(=O)N2)cc1C (configuration not stated),?,i,i,i,i
Cc1[nH]c2ccccc2c1/C=C/c1nc2ccccc2c(=O)[nH]1,?,i,84,?,53
O=C(Nc1ccc(Oc2cccc3ccccc23)cc1)c1ccco1,i,-68,i,nt,29
O=S(=O)(Nc1ccc(N2CCCCC2)cc1)c1ccccc1,i,i,i,i,18
O=c1c2cnn(-c3ccc(F)cc3)c2ncn1Cc1ccccc1,8.28µM,i,i,i,i
CSc1nc(N)c(C(=O)NC2CCCCC2)s1,i,i,75,i,38
CCC1=NN2C(=N)/C(=C\c3cccn3-c3ccc(Cl)cc3)C(=O)N=C2S1,?,-81,i,i,i
COc1cc2c(c3oc(-c4ccccc4)cc(=O)c13)C=CC(C)(C)O2,?,?,37,?,25
O=C(CCc1nc2ccccc2s1)OCC(=O)c1ccccc1,i,i,i,i,12
Cc1cccc(CN2CCN(C(c3ccccc3)c3ccc(Cl)cc3)CC2)c1 (configuration not stated),9.3µM,i,i,?,i
CC12CCC(=O)N1C(C(=O)Nc1nc3ccccc3s1)CS2 (configuration not stated),i,i,nt,i,nt
CCOc1cccc2cc(C(=O)NCc3ccccc3)c(=N)oc12,?,nt,i,i,i
COC(=O)CSc1nc2sc3c(c2c(=O)n1-c1ccccc1)CCN(C)C3,nt,i,i,?,i
COc1ccccc1N/C(N)=N/c1nc(C)cc(C)n1,?,i,i,?,i
CC(C)c1ccc(N2C(=O)CSC23C(=O)N2CCCc4cccc3c42)cc1 (configuration not stated),?,-110.6,i,nt,i
CCOc1cc(C(=O)Nc2ccc(-c3nc4cc(C)ccc4o3)cc2)cc(OCC)c1OCC,nt,i,nt,nt,nt
COc1c(OC(C)=O)ccc(/C=C/c2ccc3ccccc3n2)c1[N+](=O)[O-],?,i,98.8,i,28.7
O=C(Nc1oc2ccccc2c(=O)c1-c1ccc(Br)cc1)c1ccco1,i,i,i,i,i
CC(C)(C)NC(=O)Cn1nnc(-c2ccc(OCc3c(F)cccc3Cl)cc2)n1,?,i,i,?,12.7
COc1ccc(NC(=O)n2ncc3cc(Cl)ccc32)cc1OC,i,i,56,i,47
CS(=O)(=O)c1ccc(-c2csc(C(O)c3cccc(Cl)c3)n2)cc1 (configuration not stated),nt,i,nt,nt,nt
O=C(CSCCSCC(=O)c1ccco1)c1ccco1,?,nt,i,i,13
CNc1ncc(C(=O)c2ccc(-c3ccccc3)cc2)s1,i,i,63.8,i,44.5
SMILES,Pf growth 96h,HCMV inh,Shiga toxin inh,Pf growth 48h,Cycloheximide cs
COc1ccccc1N1CCN(C(=O)C(=O)c2cn(CC(=O)N3CCCC3)c3ccccc23)CC1,9.3µM,i,i,?,i
CCOC(=O)C1CCN(C(=O)CC(C)S(=O)(=O)c2ccc3c(c2)NC(=O)CO3)CC1 (configuration not stated),?,i,i,i,i
COc1ccc(Nc2nnc(-c3ccc(N4CCOCC4)c([N+](=O)[O-])c3)c3ccccc23)cc1,?,i,i,?,i
CCN1CCN(C2=C(NS(=O)(=O)c3ccccc3)C(=O)c3ccccc3C2=O)CC1,2.94µM,-62.1,i,5.86µM,11.9
Nc1nc2c(s1)COc1ccccc1-2,i,i,i,i,14
CC(=O)c1cccc(OCc2cc(C(=O)N(C)CCc3cnn(C)c3)no2)c1,?,?,i,i,i

# Bioassay records (PubChem BioAssay)
